Results published in PubChem BioAssay (NCI).
Compounds without any hit were thinned out: in the full panel of roughly 83,000, 20% have a hit.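 Cell lines were cultured in 96-well plates, exposed to a single compound concentration, and assessed for percent growth 48 hours later.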 Values without a mark were called inactive. Activity calls are given as the source filed them. Rule for the calls: active = growth percent below 10; inactive = the rest.

These molecules were tested on SK-MEL-5 melanoma (assay: NCI-60 one-dose screen, 48 h (100 = growth as untreated, 0 = no growth, -100 = all killed)). Conditions: 10 µM unless noted.

Going from Cc1ccc2sc3c(NCCCNCCO)nc4ccccc4c3c(=O)c2c1 to CNCCNc1nc2ccccc2c2c(=O)c3cc(OC)ccc3sc12, the growth falls from 85.6% to 76.4%.

First: NCCOc1ncccc1/C=C1\c2ccccc2-c2ccc(F)cc21
Second: NCCOc1ccccc1/C=C1\c2ccccc2-c2ccc([N+](=O)[O-])cc21
The growth of the first is lower: 25.1% for the first, 30.1% for the second.

First: CC(C)c1ccc(S(=O)(=O)NC(=O)NC2CCCC2)cc1
Second: COc1cc2nc(NC3CCCC3)nc(NC3CCN(C(C)C)CC3)c2cc1OC
The growth of the first is higher: 101% for the first, 67.6% for the second.

Compared with COc1cc(/C=C2\CN(C)C/C(=C\c3cc(CN4CCCC4)c(O)c(OC)c3)C2=O)cc(CN2CCCC2)c1O, COc1cc(/C=C2\CN(S(=O)(=O)c3ccccc3)C/C(=C\c3cc(CN4CCCC4)c(O)c(OC)c3)C2=O)cc(CN2CCCC2)c1O is lower in growth: 89.3% for the first, 20.7% for the second.

Going from Nc1ccccc1-c1ccc(-c2ccc(Cl)cc2)c2c1[nH]c1ccccc12 to O=C(CSc1nc2ccccc2c(=O)n1-c1ccccc1)Nc1ccc(C(=O)/C=C/c2ccc(Cl)cc2)cc1, the growth rises from 86.9% to 103%.

First: O=C(Cn1cc(COc2ncnc3c2cnn3-c2ccccc2)nn1)Nc1ccccn1
Second: O=c1c(-c2nc3ccccc3[nH]2)cc2ccccc2n1Cc1cn(Cc2ccc(N3CCOCC3)cc2)nn1
The growth of the first is higher: 92.3% for the first, 71.9% for the second.

First: Cc1ccc2cccc(Oc3ccc(Nc4ncnc5onc(-c6ccccc6)c45)cc3)c2n1
Second: Clc1ccc(Oc2ccc(Nc3ncnc4onc(-c5ccccc5)c34)cc2)c(Cl)c1
The growth of the first is lower: 46.3% for the first, 93.4% for the second.

Compared with COC(=O)/C(CCC=C(C)C)=C1\[C@@H](OC(C)=O)C[C@@]2(C)[C@H]1C[C@@H](O)[C@H]1[C@@]3(C)CC[C@H](NCc4ccccc4)[C@@H](C)[C@@H]3CC[C@@]12C, COC(=O)/C(CCC=C(C)C)=C1\[C@@H](OC(C)=O)C[C@@]2(C)[C@H]1C[C@@H](O)[C@H]1[C@@]3(C)CC[C@H](NCCCNCCCCNCCCN)[C@@H](C)[C@@H]3CC[C@@]12C is lower in growth: 59.4% for the first, 12.6% for the second.

Compared with COc1cc(/C=C/C(=O)c2ccc(Cl)cc2)cc(CN2CCCCC2)c1O, COc1cc(/C=C/C(=O)c2ccc(Nc3nc(NCCO)nc(N4CCOCC4)n3)cc2)cc(OC)c1OC is lower in growth: 90.7% for the first, 10.5% for the second.

First: O=C(/C=C/c1ccc(Cl)cc1)c1ccc(Nc2nc(NCCO)nc(Nc3ccc(Cl)cc3)n2)cc1
Second: O=C(/C=C/c1ccc(C(F)(F)F)cc1)c1ccc(Nc2nc(NCCO)nc(N3CCOCC3)n2)cc1
The growth of the first is higher: 81.5% for the first, 46.3% for the second.

First: CN1CCN(Cc2ccc(NC(=O)c3[nH]ncc3Nc3cc(OC4CCCC4)ncn3)cc2)CC1
Second: Cc1nc(Nc2cn[nH]c2C(=O)Nc2ccc(CN3CCN(C)CC3)cc2)c2ccsc2n1
The growth of the first is lower: 14.5% for the first, 90.3% for the second.

Going from CCN1C(=O)N(CC)C2Nn3c(s/c(=C\c4ccccc4F)c3=O)=NC21 (centres undefined) to CN1C(=O)N(C)C2Nn3c(s/c(=C4\C(=O)N(CCc5ccccc5)c5ccccc54)c3=O)=NC21 (centres undefined), the growth falls from 33.9% to 27.4%.

First: Cc1ccccc1CNC(=O)C1CN(c2ccc(Cl)cc2)N(c2ccc(Cl)cc2)C1=O (centres undefined)
Second: O=C(NCc1ccco1)C1CN(c2ccc(Cl)cc2)N(c2ccc(Cl)cc2)C1=O (centres undefined)
The growth of the first is higher: 86.2% for the first, 41.8% for the second.

Compared with CCCCC1CCc2cccc3c(SCC(=O)N(C)c4ccc(Cl)cc4)cc[n+]1c23 (centres undefined), O=C(O)c1cn(C2CC2)c2cc(N3CCN(C(=O)C[n+]4ccccc4)CC3)c(F)cc2c1=O is lower in growth: 102% for the first, 101% for the second.

First: O=c1c2cc(F)ccc2sc2c(Nc3ccncc3)nc3ccccc3c12
Second: O=c1c2cc(F)ccc2sc2c(NCCN3CCCC3)nc3ccccc3c12
The growth of the first is lower: 75% for the first, 79.7% for the second.

Going from CN1C(=O)N(C)C2(c3ccccc3)OC(=S)NC12c1ccccc1 (centres undefined) to Cn1c2c(c(=O)[nH]c1=O)NC1=C(C(=O)c3ccccc31)C1(C=C(O)c3ccccc31)N2 (centres undefined), the growth rises from 104% to 111%.

First: Nc1nc(-c2cnccn2)nn1-c1nc2ccccc2s1
Second: COc1ccc(N)c(-c2cc3c(c4c2[nH]c2ccc(OC)cc24)CCCC3)c1
The growth of the first is lower: 92.2% for the first, 94.7% for the second.

In the case of COc1cc(/C(C#N)=C/c2nc3c(N4CCOCC4)nc(Cl)nc3n2C)cc(OC)c1OC, the growth is reported as -38.3% (active).
Cn1c(/C=C(\C#N)c2ccccc2)nc2c(N3CCOCC3)nc(Cl)nc21 was tested, and the growth was -53.8% (active).
In the case of CNC(=O)c1cc(Oc2ccc(CC(=O)Nc3cc(C(C)(C)C)cn3C)cc2)ccn1, the growth is reported as 8.83% (active).
COc1cccc2cc(N(C)c3nc(C)nc4ccsc34)ccc12 was tested, and the growth was -63% (active).
In the case of COc1cccc(/C(C#N)=C/c2nc3c(N4CCOCC4)nc(Cl)nc3n2C)c1, the growth is reported as 4.5% (active).
